# According to publication PMC7862700, “An all-to-all approach to the identification of sequence-specific readers for epigenetic DNA modifications on cytosine”:
# Experiments:
# Assay in all cases: DAPPL (digital affinity profiling via proximity ligation, sequencing); 10 mM Tris-HCl pH 7.5, 50 mM NaCl, 1 mM DTT, 4% glycerol, room temperature, 30 min; GST-TFs on glutathione beads, 16-mer random dsDNA library, 0.1% formaldehyde crosslink after washing; high values mean tight binding
# Conditions in all cases: protein: recombinant; tags: N-terminal GST; dsDNA, one strand shown
# FLI1 = target: T1, FLI1 (Homo sapiens, UniProt Q01543 1-452)
# T1 sequence: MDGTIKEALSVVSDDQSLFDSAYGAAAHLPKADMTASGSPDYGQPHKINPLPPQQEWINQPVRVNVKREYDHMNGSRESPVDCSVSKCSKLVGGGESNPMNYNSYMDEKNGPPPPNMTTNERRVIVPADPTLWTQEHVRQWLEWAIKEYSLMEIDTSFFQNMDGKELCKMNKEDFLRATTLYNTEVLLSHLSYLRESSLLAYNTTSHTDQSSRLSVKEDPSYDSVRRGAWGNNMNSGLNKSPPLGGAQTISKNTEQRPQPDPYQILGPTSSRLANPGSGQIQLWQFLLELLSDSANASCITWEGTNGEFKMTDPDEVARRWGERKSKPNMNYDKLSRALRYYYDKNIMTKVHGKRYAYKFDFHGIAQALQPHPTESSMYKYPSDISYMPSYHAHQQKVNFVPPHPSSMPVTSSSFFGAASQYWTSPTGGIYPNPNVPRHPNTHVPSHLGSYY
# Outline: (§1)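 Human transcription factors fused to GST were expressed in yeast, captured on glutathione beads, given DNA barcodes and pooled with a GST-only negative control. Pools were incubated with 200 nmole of a 16-mer random double-stranded DNA library in Tris/NaCl/DTT/glycerol buffer at room temperature for 30 min. They were then washed, crosslinked with 0.1% formaldehyde, proximity-ligated (BsaI/T4 ligase, 1 h, 37 °C), PCR-amplified and sequenced on an Illumina NextSeq500. Binding signal is each 6-mer's read frequency for a factor divided by its frequency for the GST control.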
# ELK1 = target: T2, ELK1 (Homo sapiens, UniProt P19419 1-428)
# T2 sequence: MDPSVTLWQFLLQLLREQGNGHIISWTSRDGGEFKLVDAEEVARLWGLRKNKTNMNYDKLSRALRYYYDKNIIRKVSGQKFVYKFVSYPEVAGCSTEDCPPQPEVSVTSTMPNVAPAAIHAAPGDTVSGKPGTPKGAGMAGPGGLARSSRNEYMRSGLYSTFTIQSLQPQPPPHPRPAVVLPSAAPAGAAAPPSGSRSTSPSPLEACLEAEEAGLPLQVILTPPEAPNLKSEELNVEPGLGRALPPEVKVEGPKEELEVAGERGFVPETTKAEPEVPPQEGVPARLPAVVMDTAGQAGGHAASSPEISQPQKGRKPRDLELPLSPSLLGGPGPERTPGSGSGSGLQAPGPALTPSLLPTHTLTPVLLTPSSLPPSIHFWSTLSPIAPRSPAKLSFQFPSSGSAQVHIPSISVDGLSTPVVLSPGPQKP
# Outline: as §1
# GABPA = target: T3, GABPA (Homo sapiens, UniProt Q06546 1-454)
# T3 sequence: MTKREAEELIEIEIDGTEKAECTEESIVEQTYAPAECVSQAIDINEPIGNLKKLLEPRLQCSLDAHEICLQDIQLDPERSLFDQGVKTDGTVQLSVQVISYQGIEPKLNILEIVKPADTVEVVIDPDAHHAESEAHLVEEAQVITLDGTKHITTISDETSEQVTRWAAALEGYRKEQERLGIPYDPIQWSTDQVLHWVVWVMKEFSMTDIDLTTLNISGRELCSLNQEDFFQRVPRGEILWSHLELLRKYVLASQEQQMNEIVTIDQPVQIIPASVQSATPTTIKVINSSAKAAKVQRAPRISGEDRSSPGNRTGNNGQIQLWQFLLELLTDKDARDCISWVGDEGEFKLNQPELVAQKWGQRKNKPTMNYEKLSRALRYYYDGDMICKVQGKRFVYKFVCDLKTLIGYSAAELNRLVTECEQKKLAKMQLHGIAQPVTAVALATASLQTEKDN
# Outline: as §1
# ERG = target: T4, ERG (Homo sapiens, UniProt P11308 1-479)
# T4 sequence: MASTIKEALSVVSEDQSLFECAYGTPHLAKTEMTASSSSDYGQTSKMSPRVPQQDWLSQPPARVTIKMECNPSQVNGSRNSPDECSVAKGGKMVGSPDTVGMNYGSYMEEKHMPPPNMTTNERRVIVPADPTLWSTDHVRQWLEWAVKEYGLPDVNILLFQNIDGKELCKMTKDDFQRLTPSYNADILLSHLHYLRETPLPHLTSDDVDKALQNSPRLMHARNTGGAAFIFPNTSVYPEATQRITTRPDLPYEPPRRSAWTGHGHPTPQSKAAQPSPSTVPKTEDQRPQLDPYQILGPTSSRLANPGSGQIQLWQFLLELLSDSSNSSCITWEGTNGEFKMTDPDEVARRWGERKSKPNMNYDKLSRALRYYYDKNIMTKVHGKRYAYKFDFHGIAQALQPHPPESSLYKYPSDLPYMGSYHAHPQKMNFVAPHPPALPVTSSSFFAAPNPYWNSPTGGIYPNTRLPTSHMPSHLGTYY
# Outline: as §1
# SPIB = SPIB (Homo sapiens, UniProt Q01892 1-262)
# Outline: as §1
# SPIC = target: T5, SPIC (Homo sapiens, UniProt Q8N5J4 1-248)
# T5 sequence: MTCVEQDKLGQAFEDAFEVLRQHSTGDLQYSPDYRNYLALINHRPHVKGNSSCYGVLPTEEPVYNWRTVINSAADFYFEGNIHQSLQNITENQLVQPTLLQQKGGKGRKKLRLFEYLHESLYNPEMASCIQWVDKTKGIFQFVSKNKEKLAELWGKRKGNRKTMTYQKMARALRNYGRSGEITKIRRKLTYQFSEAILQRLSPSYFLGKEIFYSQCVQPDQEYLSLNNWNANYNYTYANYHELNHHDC
# Outline: as §1
# ELF4 = ELF4 (Homo sapiens, UniProt Q99607 1-663)
# Outline: as §1
# ELK4 = target: T6, ELK4 (Homo sapiens, UniProt P28324-2 1-405)
# T6 sequence: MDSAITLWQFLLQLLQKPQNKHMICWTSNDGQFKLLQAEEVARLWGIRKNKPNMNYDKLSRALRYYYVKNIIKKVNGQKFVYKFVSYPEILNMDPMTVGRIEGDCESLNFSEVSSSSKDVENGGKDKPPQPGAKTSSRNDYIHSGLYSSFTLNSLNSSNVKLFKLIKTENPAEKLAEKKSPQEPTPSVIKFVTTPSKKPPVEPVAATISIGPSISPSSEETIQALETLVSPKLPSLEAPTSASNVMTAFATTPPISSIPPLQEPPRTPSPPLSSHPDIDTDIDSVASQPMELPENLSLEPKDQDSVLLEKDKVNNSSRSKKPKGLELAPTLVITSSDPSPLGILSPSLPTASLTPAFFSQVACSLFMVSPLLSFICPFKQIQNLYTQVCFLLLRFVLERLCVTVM
# Outline: as §1
# ETV2 = target: T7, ETV2 (Homo sapiens, UniProt O00321 1-342)
# T7 sequence: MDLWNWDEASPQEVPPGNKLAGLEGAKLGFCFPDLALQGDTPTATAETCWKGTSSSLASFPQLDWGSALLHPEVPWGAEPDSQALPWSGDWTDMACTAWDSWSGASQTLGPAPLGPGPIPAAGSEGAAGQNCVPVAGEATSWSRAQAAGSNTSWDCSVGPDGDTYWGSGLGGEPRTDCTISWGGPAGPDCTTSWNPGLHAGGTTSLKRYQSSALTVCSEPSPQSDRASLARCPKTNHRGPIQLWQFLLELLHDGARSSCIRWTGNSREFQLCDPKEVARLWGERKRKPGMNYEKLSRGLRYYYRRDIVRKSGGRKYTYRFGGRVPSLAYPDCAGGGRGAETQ
# Outline: as §1
# ELF3 = target: T8, ELF3 (Homo sapiens, UniProt P78545 1-371)
# T8 sequence: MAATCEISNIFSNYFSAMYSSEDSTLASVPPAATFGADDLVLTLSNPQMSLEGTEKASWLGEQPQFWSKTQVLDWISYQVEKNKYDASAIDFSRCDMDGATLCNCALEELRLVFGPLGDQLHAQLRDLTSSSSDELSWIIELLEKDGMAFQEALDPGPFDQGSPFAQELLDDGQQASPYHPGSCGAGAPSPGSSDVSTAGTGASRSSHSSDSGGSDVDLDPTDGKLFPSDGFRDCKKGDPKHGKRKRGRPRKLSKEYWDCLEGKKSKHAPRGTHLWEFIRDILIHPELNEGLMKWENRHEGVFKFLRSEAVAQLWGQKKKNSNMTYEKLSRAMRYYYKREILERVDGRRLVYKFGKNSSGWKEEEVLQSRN
# Outline: as §1
# ETV1 = ETV1 (Homo sapiens, UniProt P50549 1-477)
# Outline: as §1
# ERF = target: T9, ERF (Homo sapiens, UniProt P50548 1-548)
# T9 sequence: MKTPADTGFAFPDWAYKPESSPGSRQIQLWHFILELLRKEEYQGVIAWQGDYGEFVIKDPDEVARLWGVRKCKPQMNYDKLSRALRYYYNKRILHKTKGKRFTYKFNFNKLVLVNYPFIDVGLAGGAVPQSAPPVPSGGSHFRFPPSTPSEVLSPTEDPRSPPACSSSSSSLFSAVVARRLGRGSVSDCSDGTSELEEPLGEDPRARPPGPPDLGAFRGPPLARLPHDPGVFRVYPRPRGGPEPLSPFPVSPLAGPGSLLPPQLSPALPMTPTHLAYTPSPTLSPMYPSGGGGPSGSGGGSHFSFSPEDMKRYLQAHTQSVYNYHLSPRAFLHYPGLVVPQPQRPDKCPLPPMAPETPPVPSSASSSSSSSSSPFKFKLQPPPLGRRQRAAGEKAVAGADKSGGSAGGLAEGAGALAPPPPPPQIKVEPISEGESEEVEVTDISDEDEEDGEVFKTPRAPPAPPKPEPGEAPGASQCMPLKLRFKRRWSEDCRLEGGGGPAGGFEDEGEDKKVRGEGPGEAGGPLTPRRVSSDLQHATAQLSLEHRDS
# Outline: as §1
# ETV3L = target: T10, ETV3L (Homo sapiens, UniProt Q6ZN32 1-361)
# T10 sequence: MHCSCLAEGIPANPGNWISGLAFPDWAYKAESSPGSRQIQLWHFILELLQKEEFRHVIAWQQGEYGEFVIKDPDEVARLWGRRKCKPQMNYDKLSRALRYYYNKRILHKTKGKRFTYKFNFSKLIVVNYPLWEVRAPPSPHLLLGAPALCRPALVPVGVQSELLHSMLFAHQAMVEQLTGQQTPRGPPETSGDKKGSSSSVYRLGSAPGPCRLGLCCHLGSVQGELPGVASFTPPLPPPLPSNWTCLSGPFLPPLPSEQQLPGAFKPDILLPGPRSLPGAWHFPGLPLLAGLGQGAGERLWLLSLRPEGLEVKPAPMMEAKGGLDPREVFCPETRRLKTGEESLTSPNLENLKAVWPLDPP
# Outline: as §1
# ETS2 = target: T11, ETS2 (Homo sapiens, UniProt P15036 1-469)
# T11 sequence: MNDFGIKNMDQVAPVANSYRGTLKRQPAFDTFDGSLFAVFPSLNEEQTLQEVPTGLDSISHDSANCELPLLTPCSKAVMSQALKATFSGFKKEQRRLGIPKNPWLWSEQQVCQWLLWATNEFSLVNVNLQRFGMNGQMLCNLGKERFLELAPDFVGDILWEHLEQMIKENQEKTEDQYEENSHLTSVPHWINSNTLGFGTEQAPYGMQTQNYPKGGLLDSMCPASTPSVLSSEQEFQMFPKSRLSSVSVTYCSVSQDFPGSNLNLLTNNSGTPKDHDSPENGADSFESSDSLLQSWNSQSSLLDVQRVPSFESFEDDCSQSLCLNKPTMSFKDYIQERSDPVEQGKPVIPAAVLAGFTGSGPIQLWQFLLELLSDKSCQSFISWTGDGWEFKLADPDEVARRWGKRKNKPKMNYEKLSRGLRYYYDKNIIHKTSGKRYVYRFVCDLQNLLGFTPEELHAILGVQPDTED
# Outline: as §1
# ETV3 = target: T12, ETV3 (Homo sapiens, UniProt P41162-2 1-143)
# T12 sequence: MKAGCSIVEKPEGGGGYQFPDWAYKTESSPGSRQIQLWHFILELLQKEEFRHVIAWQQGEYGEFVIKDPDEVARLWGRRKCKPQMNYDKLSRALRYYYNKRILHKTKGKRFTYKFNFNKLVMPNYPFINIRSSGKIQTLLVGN
# Outline: as §1
# ETV6 = ETV6 (Homo sapiens, UniProt P41212 1-452)
# Outline: as §1
# Sequence of ETV6 (P41212 whole entry): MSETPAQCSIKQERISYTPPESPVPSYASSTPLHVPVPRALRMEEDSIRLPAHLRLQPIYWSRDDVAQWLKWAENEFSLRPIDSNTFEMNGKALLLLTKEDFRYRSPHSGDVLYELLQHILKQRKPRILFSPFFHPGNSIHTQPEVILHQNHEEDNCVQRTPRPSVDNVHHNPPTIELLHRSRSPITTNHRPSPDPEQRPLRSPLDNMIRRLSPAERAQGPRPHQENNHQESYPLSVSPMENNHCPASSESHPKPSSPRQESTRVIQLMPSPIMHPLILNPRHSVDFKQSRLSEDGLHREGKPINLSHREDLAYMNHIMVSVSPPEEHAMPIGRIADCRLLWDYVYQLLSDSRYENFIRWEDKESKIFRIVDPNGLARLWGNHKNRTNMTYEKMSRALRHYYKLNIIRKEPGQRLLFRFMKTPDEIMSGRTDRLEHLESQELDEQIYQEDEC
# Sequence of SPIB (Q01892 whole entry): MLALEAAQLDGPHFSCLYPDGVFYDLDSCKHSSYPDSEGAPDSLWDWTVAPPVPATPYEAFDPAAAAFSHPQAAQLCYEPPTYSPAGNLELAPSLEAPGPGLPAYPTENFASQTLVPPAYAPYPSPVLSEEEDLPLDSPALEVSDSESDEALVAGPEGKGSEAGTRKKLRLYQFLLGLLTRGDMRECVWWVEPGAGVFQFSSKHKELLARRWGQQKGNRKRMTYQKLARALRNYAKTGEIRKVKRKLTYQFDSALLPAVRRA
# Sequence of ELF4 (Q99607 whole entry): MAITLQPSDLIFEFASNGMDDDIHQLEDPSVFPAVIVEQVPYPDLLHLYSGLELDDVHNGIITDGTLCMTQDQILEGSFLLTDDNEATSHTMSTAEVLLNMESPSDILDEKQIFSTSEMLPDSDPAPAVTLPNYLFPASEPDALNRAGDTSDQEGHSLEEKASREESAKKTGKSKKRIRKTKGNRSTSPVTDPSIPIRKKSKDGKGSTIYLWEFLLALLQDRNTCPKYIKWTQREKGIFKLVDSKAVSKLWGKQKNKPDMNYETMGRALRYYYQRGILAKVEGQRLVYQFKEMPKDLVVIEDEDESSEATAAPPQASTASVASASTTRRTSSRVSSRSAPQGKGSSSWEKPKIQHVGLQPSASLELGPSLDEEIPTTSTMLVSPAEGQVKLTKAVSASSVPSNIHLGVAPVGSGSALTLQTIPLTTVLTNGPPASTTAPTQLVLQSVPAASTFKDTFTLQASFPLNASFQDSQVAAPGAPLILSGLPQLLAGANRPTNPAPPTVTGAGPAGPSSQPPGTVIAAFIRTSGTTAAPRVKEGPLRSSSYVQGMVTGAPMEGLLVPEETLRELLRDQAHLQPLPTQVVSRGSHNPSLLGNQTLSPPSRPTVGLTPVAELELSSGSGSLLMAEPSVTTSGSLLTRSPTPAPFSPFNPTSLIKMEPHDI
# Sequence of ETV1 (P50549 whole entry): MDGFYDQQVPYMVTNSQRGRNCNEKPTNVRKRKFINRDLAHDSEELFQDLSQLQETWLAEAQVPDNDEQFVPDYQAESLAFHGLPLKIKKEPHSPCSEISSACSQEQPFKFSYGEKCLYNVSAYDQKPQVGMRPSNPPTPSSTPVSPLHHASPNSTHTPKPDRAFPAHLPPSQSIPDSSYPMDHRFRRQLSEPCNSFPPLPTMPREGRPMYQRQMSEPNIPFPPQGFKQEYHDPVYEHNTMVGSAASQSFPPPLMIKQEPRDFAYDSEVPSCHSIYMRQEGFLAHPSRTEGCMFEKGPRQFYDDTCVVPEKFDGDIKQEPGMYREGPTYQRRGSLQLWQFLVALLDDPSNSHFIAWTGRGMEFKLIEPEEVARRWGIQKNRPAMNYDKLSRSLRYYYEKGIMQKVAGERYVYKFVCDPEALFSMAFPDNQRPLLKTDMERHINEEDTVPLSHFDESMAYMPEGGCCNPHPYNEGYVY
sequence,measurement,setting,value
TGGATA,binding signal,FLI1,"1.08 fold enrichment (6-mer frequency, TF over GST control)"
same,binding signal,ELK1,"1.05 fold enrichment (6-mer frequency, TF over GST control)"
same,binding signal,GABPA,"1.1 fold enrichment (6-mer frequency, TF over GST control)"
same,binding signal,ERG,"1.08 fold enrichment (6-mer frequency, TF over GST control)"
same,binding signal,SPIB,"1.12 fold enrichment (6-mer frequency, TF over GST control)"
same,binding signal,SPIC,"1.04 fold enrichment (6-mer frequency, TF over GST control)"
same,binding signal,ELF4,"1.05 fold enrichment (6-mer frequency, TF over GST control)"
same,binding signal,ELK4,"1.07 fold enrichment (6-mer frequency, TF over GST control)"
same,binding signal,ETV2,"1.02 fold enrichment (6-mer frequency, TF over GST control)"
same,binding signal,ELF3,"1.16 fold enrichment (6-mer frequency, TF over GST control)"
same,binding signal,ETV1,"1.09 fold enrichment (6-mer frequency, TF over GST control)"
same,binding signal,ERF,"1 fold enrichment (6-mer frequency, TF over GST control)"
same,binding signal,ETV3L,"1.04 fold enrichment (6-mer frequency, TF over GST control)"
same,binding signal,ETS2,"1.06 fold enrichment (6-mer frequency, TF over GST control)"
same,binding signal,ETV3,"1.06 fold enrichment (6-mer frequency, TF over GST control)"
same,binding signal,ETV6,"1 fold enrichment (6-mer frequency, TF over GST control)"
